Experiment in all cases: NCI-60 one-dose screen, 48 h (100 = growth as untreated, 0 = no growth, -100 = all killed)
In one assay the test system is DU-145 prostate. The settings on record: 10 µM unless noted.
A further assay deals with K-562 leukemia. Conditions: 10 µM unless noted.
A further assay has as its system MALME-3M melanoma. The settings on record: 10 µM unless noted.
The next assay has as its system MDA-MB-231 breast. The settings on record: 10 µM unless noted.
The next assay has as its system RXF 393 renal. Conditions: 10 µM unless noted.
A further assay has as its system SF-268 CNS. The settings on record: 10 µM unless noted.
Another assay has as its system SF-295 CNS. Conditions: 10 µM unless noted.
A further assay deals with SF-539 CNS. The settings on record: 10 µM unless noted.
Another assay deals with UACC-257 melanoma. The settings on record: 10 µM unless noted.
A further assay has as its system M14 melanoma. The settings on record: 10 µM unless noted.
The test system of the next assay is HCT-15 colon. The settings on record: 10 µM unless noted.
The next assay deals with HT29 colon. Conditions: 10 µM unless noted.
The subject of another assay is SNB-75 CNS. The settings on record: 10 µM unless noted.
Another assay deals with SNB-19 CNS. The settings on record: 10 µM unless noted.
In another assay the test system is U251 CNS. Conditions: 10 µM unless noted.
The test system of a further assay is PC-3 prostate. Conditions: 10 µM unless noted.
Another assay deals with SK-MEL-5 melanoma. Conditions: 10 µM unless noted.
For a further assay, the system named is UACC-62 melanoma. The settings on record: 10 µM unless noted.
Another assay deals with LOX IMVI melanoma. The settings on record: 10 µM.
For the next assay, the system named is SK-MEL-28 melanoma. Conditions: 10 µM unless noted.

Molecules are shown by their SMILES. About 83,000 compounds went through this panel and 20% of them were active in at least one assay; those are over-represented in the sample as a whole.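 Interpretation: 100, growth as untreated; towards 0, rising growth inhibition; 0, no net growth; 0 to -100, cell death. Compounds scoring below 10 were considered active.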 A number with no mark means an inactive call. Activity calls are given as the source filed them.

For the compound `Cc1nc(Nc2ccccn2)sc1C(=O)CC(SCC(=O)Nc1ccc(Cl)cc1)c1ccccc1F` (stereo not given), the growth is -35.3% (active) in the assay with DU-145 prostate; 11.8% in the assay with K-562 leukemia; 27.5% with MALME-3M melanoma; -40.1% (active) in the assay on MDA-MB-231 breast; 1.73% (active) with RXF 393 renal; 22.4% in the assay with SF-268 CNS. In addition, the growth is 2% (active) with SF-295 CNS; -58.4% (active) in the assay with SF-539 CNS; 36.9% in the assay on UACC-257 melanoma; 1.45% (active) in the assay on M14 melanoma; 2.33% (active) in the assay on HCT-15 colon; -28.4% (active) with HT29 colon. The growth in the assay on SNB-75 CNS was 16.5%; with SNB-19 CNS, 11%; in the assay with U251 CNS, -21.1% (active); with PC-3 prostate, 43.2%; with SK-MEL-5 melanoma, 4.3% (active); in the assay with UACC-62 melanoma it was -10.6% (active). The growth was -22.5% (active) with LOX IMVI melanoma and 24.1% with SK-MEL-28 melanoma.
Regarding `Cc1ccc(S(=O)(=O)c2nc(S(=O)(=O)c3ccc(C)cc3)c(N3CCC(O)CC3)s2)cc1`, the growth is 70% with DU-145 prostate; 29% with K-562 leukemia; 92.2% in the assay with MALME-3M melanoma; 71.8% in the assay on MDA-MB-231 breast; 33.6% in the assay with RXF 393 renal; 70.3% in the assay on SF-268 CNS. Moreover, the growth in the assay with SF-295 CNS is 96.6%; in the assay on SF-539 CNS, 73.7%; in the assay on UACC-257 melanoma, 81.6%; in the assay on M14 melanoma it was 71.2%; in the assay with HCT-15 colon it was 22.9%; in the assay on HT29 colon it was 77.8%. Moreover, the growth in the assay on SNB-75 CNS is 97.5%; in the assay on SNB-19 CNS, 68.3%; in the assay on U251 CNS, 57.7%; in the assay on PC-3 prostate, 56.8%; in the assay on SK-MEL-5 melanoma, 78.1%; in the assay with UACC-62 melanoma, 42%. Besides, the growth with LOX IMVI melanoma was 50.5%; in the assay with SK-MEL-28 melanoma, 81.9%.
As to `Cc1cccc(-c2nc(Nc3ccc(C)c(S(N)(=O)=O)c3)c3ccccc3n2)c1`, the growth is 53.2% in the assay on DU-145 prostate; 7.2% (active) in the assay with K-562 leukemia; 46.6% in the assay on MALME-3M melanoma; 10.9% in the assay on MDA-MB-231 breast; 22.6% in the assay with RXF 393 renal; 50.9% in the assay on SF-268 CNS. The growth in the assay with SF-295 CNS is 5.63% (active); in the assay on SF-539 CNS, 9.73% (active); in the assay on UACC-257 melanoma, 76.4%; in the assay on M14 melanoma, 31.4%; with HCT-15 colon, -19.4% (active); in the assay on HT29 colon it was 18%. The growth is 91.5% in the assay with SNB-75 CNS; 32.5% in the assay on SNB-19 CNS; 29.4% in the assay on U251 CNS; 15.7% in the assay with PC-3 prostate; 29.5% in the assay with SK-MEL-5 melanoma; 43% with UACC-62 melanoma. The values for the growth with LOX IMVI melanoma and in the assay with SK-MEL-28 melanoma were -34.7% (active) and 38.9%, respectively.
As for `C#CCOc1ccc(/C=N/Nc2nc(-c3ccc(Cl)cc3)cs2)cc1OC`, the growth is 81.5% with DU-145 prostate; 26.2% with K-562 leukemia; 91.6% with MALME-3M melanoma; 77.1% in the assay on MDA-MB-231 breast; 27.1% in the assay with RXF 393 renal; 73.8% in the assay with SF-268 CNS. In addition, the growth is 77.4% in the assay with SF-295 CNS; 70.6% with SF-539 CNS; 45.5% in the assay with UACC-257 melanoma; 61.1% in the assay on M14 melanoma; 45.7% with HCT-15 colon; 69.3% with HT29 colon. For the same compound, the growth in the assay with SNB-75 CNS is 80.1%; in the assay on SNB-19 CNS it was 74.6%; in the assay with U251 CNS it was 64.6%; in the assay with PC-3 prostate, 29.9%; with SK-MEL-5 melanoma, 6.66% (active); in the assay on UACC-62 melanoma it was 54.7%. Also, the growth in the assay on LOX IMVI melanoma was 58.6%; in the assay with SK-MEL-28 melanoma it was 79.5%.
Turning to `O=[N+]([O-])c1ccc(/C=C/c2nc3ccccc3n3c(=S)[nH]nc23)cc1`, the growth in the assay with DU-145 prostate is 88%; in the assay with K-562 leukemia, 70.5%; in the assay with MALME-3M melanoma, 101%; in the assay on MDA-MB-231 breast it was 85.9%; in the assay with RXF 393 renal, 78.7%; with SF-268 CNS, 80.1%. Moreover, the growth with SF-295 CNS is 125%; in the assay with SF-539 CNS, 98.4%; in the assay with UACC-257 melanoma, 94.8%; in the assay with M14 melanoma, 84.4%; in the assay on HCT-15 colon it was 82.1%; with HT29 colon, 93.4%. Moreover, the growth is 102% in the assay on SNB-75 CNS; 78.4% in the assay with SNB-19 CNS; 76.2% with U251 CNS; 65.8% in the assay on PC-3 prostate; 61.8% in the assay on SK-MEL-5 melanoma; 63.3% in the assay with UACC-62 melanoma. The figures for the growth in the assay on LOX IMVI melanoma and with SK-MEL-28 melanoma were 91.3% and 82.7%, respectively.
For the compound `O=C(NN1C(=O)/C(=C/C=C/c2ccc([N+](=O)[O-])o2)SC1=S)c1cccc(O)c1`, the growth with DU-145 prostate is -99.2% (active); in the assay on K-562 leukemia it was 6.17% (active); in the assay on MALME-3M melanoma, -99.2% (active); in the assay with MDA-MB-231 breast, -98.4% (active); in the assay on RXF 393 renal, -89.6% (active); with SF-268 CNS, -91.3% (active). The growth in the assay on SF-295 CNS was -40.1% (active); with SF-539 CNS it was -100% (active); in the assay on UACC-257 melanoma, -85.2% (active); in the assay with M14 melanoma, -89% (active); in the assay with HCT-15 colon it was -65.1% (active); in the assay on HT29 colon, -67.2% (active). The growth was -71.3% (active) in the assay with SNB-75 CNS; -96.5% (active) in the assay on SNB-19 CNS; -96.2% (active) with U251 CNS; -40.2% (active) with PC-3 prostate; -100% (active) with SK-MEL-5 melanoma; -97.4% (active) in the assay with UACC-62 melanoma. Further, the figures for the growth in the assay with LOX IMVI melanoma and in the assay with SK-MEL-28 melanoma were -93.5% (active) and -100% (active), respectively.
As for `COc1ccc(/C=C/c2n(Cc3ccc4ccccc4c3)c3ccccc3[n+]2Cc2ccc3ccccc3c2)cc1`, the growth in the assay on DU-145 prostate was -93.1% (active); in the assay on K-562 leukemia, 1.11% (active); in the assay with MALME-3M melanoma, -85.7% (active); with MDA-MB-231 breast it was -86.5% (active); in the assay with RXF 393 renal it was -74.7% (active); with SF-268 CNS it was -80.5% (active). Also, the growth in the assay on SF-295 CNS is -95.8% (active); in the assay on SF-539 CNS, -95.5% (active); with UACC-257 melanoma, -91.7% (active); with M14 melanoma, -88.3% (active); in the assay on HCT-15 colon it was -76.9% (active); in the assay with HT29 colon it was -97.1% (active). Moreover, the growth is -95.7% (active) in the assay on SNB-75 CNS; -94.6% (active) with SNB-19 CNS; -94.3% (active) with U251 CNS; -25.1% (active) with PC-3 prostate; -97.6% (active) with SK-MEL-5 melanoma; -90.5% (active) with UACC-62 melanoma. Moreover, the growth in the assay on LOX IMVI melanoma is -80.4% (active); with SK-MEL-28 melanoma, -89% (active).

For the origin of these results see PubChem BioAssay (NCI).
